Assay outcomes: PubChem, The Scripps Research Institute Molecular Screening Center
Sampled rows, rich in hits. Any-hit rate of the full collection: about 3.4%.
FBW7 activator – human FBW7 E3 ligase activation, primary screen | Q969H0 | AlphaScreen FBW7–phospho-cyclin E peptide binding, activator screen | hit rate 0.13% among 650,000 | normalized activity (activation), % at 26.1 µM | AID 1259310; in the data active = normalized activity above about 1.9%;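 note: purified mutant Fbw7 with reduced substrate affinity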
MITF inh – inhibitors of human MITF | inhibition, % at 2.6 µM | O75030 | AlphaScreen MITF homodimerization, bead proximity signal | hit rate 0.91% among 650,000; in the data active = inhibition above about 50%;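 note: 0% = vehicle wells with protein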
GPR151 ag – human GPR151 activation; PathHunter beta-arrestin GPR151 cells, luminescence; activation, % at 11.2 µM; hit rate 1% among 650,000; AID 1508602; in the data active = activation above about 4.9%;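 note: 0% = median of compound wells and 100% = cells with positive control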
Target sequence (Q8TDV0 whole entry, looked up): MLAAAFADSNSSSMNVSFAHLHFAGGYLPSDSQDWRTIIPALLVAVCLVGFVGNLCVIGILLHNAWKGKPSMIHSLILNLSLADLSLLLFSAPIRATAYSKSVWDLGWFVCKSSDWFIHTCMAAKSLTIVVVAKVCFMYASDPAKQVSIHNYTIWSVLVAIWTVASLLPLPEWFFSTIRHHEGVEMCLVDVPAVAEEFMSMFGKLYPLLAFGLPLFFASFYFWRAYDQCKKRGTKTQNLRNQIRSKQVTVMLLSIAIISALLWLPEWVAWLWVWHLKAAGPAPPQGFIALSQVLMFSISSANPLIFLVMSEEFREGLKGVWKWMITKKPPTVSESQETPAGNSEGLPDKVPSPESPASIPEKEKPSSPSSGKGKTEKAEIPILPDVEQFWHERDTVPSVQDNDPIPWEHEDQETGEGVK
TEAD-YAP inh – TEAD-YAP interaction inhibition; inhibition, % at 9.12 µM; HEK-TIYL cells, TEAD-Gal4/YAP UAS-luciferase luminescence; hit rate 1.4% among 640,000; in the data active = inhibition above about 32%;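 note: 0% = median of test compound wells and 100% = reference inhibitor wells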
GPR151 conf act – confirmation of human GPR151 activators; shares compounds with GPR151 ag; 6,700 tested, under 10 active; activation, % at 11.2 µM; GPR151 PathHunter beta-arrestin cells, luminescence, 90 min; % of EA-reagent control over plate median;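 active = mean percent activation across replicates above the confirmation screen cutoff of 4.91%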
GPR119 ag – GPR119 activation, counter-screen for GPR151 activators. hit rate 0.3% among 6,700. activation, % at 11.2 µM. GPR119 PathHunter beta-arrestin cells, luminescence, 90 min; 0 = compound-well median, 100 = enzyme-acceptor control. shares compounds with GPR151 ag. AID 1508611;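 active = mean percent activation in the counterscreen above 29.09%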;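 note: counterscreen on off-target GPR119 to flag nonselective hits from the GPR151 activator screen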
An asterisk follows results filed as active.

For CCOCCCNC(=O)/C(C#N)=C/c1c(Oc2ccc(C)cc2)nc2c(C)cccn2c1=O the results were FBW7 activator 0, MITF inh 10, GPR151 ag 0 and TEAD-YAP inh 19.
`Cc1ccccc1CN1CCC(N2CCC(C(=O)NCC3CCCO3)CC2)CC1` (stereo not drawn) gave FBW7 activator 0, MITF inh 6, GPR151 ag 8.4*, TEAD-YAP inh 9, GPR151 conf act 1 and GPR119 ag 18.
COc1ccc(S(=O)(=O)N(C)c2ccc(C(=O)NCc3ccncc3)cc2)cc1 was read as FBW7 activator 0, MITF inh 0, GPR151 ag 1 and TEAD-YAP inh 2.
For Cn1c(=O)cc(N2CCCC2)n(Cc2ccc(F)cc2F)c1=O the results were FBW7 activator 0, MITF inh 10, GPR151 ag -1 and TEAD-YAP inh 1.
`COC(=O)c1c(N)sc(C(=O)Nc2ccccc2C)c1C` gave FBW7 activator 0, MITF inh -22, GPR151 ag -2 and TEAD-YAP inh 24.
`CNC(=O)/C(C#N)=C/c1ccc(N2CCCCC2)o1` gave FBW7 activator 1, MITF inh 18, GPR151 ag 0 and TEAD-YAP inh -10.
`CC1CC(C)CN(C(=O)CSc2nnc(Cc3ccccc3)o2)C1` (stereo not drawn) gave FBW7 activator 0, MITF inh 2, GPR151 ag 0 and TEAD-YAP inh 12.
Screening CCOC(=O)C1C(=O)CC(C)(O)C(C(=O)OCC)C1c1ccc(C)cc1 (stereo not drawn) returned FBW7 activator 0, MITF inh 8, GPR151 ag 0 and TEAD-YAP inh 13.
Screening O=c1c(-c2ccccc2)c(N2CCN(c3cccc(Cl)c3)CC2)c1=O returned FBW7 activator 0, MITF inh -10, GPR151 ag 0 and TEAD-YAP inh 1.
CC(=O)N1CCc2c(sc(NC(=O)Cc3ccccc3)c2C(N)=O)C1 was read as FBW7 activator 0, MITF inh 3, GPR151 ag 5.3*, TEAD-YAP inh 1, GPR151 conf act 0 and GPR119 ag 0.
O=C(NCCCN1CCCC1)c1cc2c(s1)-c1ccccc1SC2 was read as FBW7 activator 0, MITF inh 12, GPR151 ag 6.0*, TEAD-YAP inh -5, GPR151 conf act -1 and GPR119 ag -17.
For COc1cccc(NC(=O)c2cccn(OCc3ccccc3F)c2=O)c1 the results were FBW7 activator 0, MITF inh -30, GPR151 ag 6.2*, TEAD-YAP inh -17, GPR151 conf act 0 and GPR119 ag 6.
`O=C(NC(Cc1c[nH]c2ccccc12)C(=O)Nc1ccccc1)Oc1ccccc1` (stereo not drawn) gave FBW7 activator 0, MITF inh 6, GPR151 ag 1 and TEAD-YAP inh 10.
For COc1ccc(Oc2ncnc3c2cnn3-c2ccccc2)cc1 the results were FBW7 activator 0, MITF inh 10, GPR151 ag 1 and TEAD-YAP inh -11.
O=C1Nc2ccc3ccccc3c2C(c2ccccc2)N1 (stereo not drawn) was read as FBW7 activator 1, MITF inh 1, GPR151 ag 9.1*, TEAD-YAP inh 16, GPR151 conf act -1 and GPR119 ag -13.
For Cc1ccc(N(C(C)C(=O)NC2CCCCC2)S(C)(=O)=O)cc1C (stereo not drawn) the results were FBW7 activator 0, MITF inh -12, GPR151 ag 6.6*, TEAD-YAP inh 1, GPR151 conf act 1 and GPR119 ag 8.
CC(=O)NC(=S)Nc1ccc(S(N)(=O)=O)cc1 was read as FBW7 activator 0, MITF inh 0, GPR151 ag 5.5*, TEAD-YAP inh -7, GPR151 conf act 0 and GPR119 ag 2.
O=C(NC1CC1)c1ccc(-c2nc3ncnc(NCc4nc5ccccc5[nH]4)c3[nH]2)cc1 was read as FBW7 activator 0, MITF inh 1, GPR151 ag 6.3*, TEAD-YAP inh -19, GPR151 conf act 0 and GPR119 ag -2.
COc1cccc(OC)c1C(=O)Nc1ccc(N2CCCCS2(=O)=O)cc1 was read as FBW7 activator 0, MITF inh -1, GPR151 ag 3 and TEAD-YAP inh 2.
